Here are results for 23 molecules from PubChem BioAssay (NCATS).

Structures are written as SMILES. Results filed as inconclusive are left out. A number with no mark means an inactive call. The source made the active and inactive calls. The call rests on the fitted dose curve; in most records, active means well fitted inhibition curve with a large enough effect; inconclusive means small, poorly fitted or top-dose-only effect; inactive means no such curve, though single readings can be large or run the other way.
Potency means the concentration at half of the fitted maximal effect.

The assay relates to Zika virus NS2B-NS3 protease (linked construct). Description: 384 well plate NINDS Rhodamine confirmatory qHTS for Zika virus inhibitors (AID 1347164). Further: nearly all actives have a fitted effect of over 65% in size. On activity change, negative = inhibition: top concentration of the series differs between compounds. The note with it: rhodamine-110 peptide substrate fluorescence; series mostly up to 100 µM; activity change, negative = inhibition: at the top concentration. An excerpt:
Description: Assay Submitters (PI): Avindra Nath, Ph.D., National Institute of Neurological Disorders and Stroke (NINDS), Bethesda, MD Radhakrishnan Padmanabhan, Ph.D., Georgetown University (GU), Washington D.C. Zika Virus causes congenital defects, including microcephaly and is associated with Guillain-Barre syndrome, eningoencephalitis and myelitis in infected adult. […] Using a target-based approach, we hope to establish a screening paradigm to uncover novel, cell-active NS2B-NS3 protease (Zika Virus) specific inhibitors from NCATS' collection of small molecules using qHTS. […] Four assay panel was created to identify potential Zika Virus inhibitors. Namely, (1) GU unlinked NS2B-NS3 AMC tagged protease qHTS, (2) GU unlinked NS2B-NS3 Rhodamine tagged protease qHTS, (3) NINDS linked NS2B-NS3 AMC tagged protease qHTS, (4) NINDS linked NS2B-NS3 Rhodamine tagged protease qHTS. Active compounds are validated using a secondary assay in 384 well plate format. Early Translation Branch (ETB) National Center for Advancing Translational Sciences (NCATS), Rockville, MD National Institute of Health (NIH), Bethesda, Maryland
384-well NINDS Rhodamine Assay: The protease was diluted to 7.5 nM, 40.9 nM, or 82 nM in assay buffer and dispensed into a 96-well PCR plate (Applied Biosystems); 20 or 22 microL was transferred to a black 384-well assay plate (final protease concentration of 5 nM, 30 nM, or 60 nM, respectively). Compounds (3 microL, 1 microM - 10 mM, DMSO) were diluted and transferred to the assay plate (final concentrations ranged from 100 nM to 1 mM). Compounds were incubated with protease for ~15 minutes. The substrate, Rhodamine 110 (Ac-LKRR-Rd; Genscript), was dissolved in DMSO to a concentration of 6 mM and further diluted into assay buffer to a working concentration of 180 microM, then dispensed into a 384-well preparation plate (Eppendorf). A multichannel repeat pipettor was used to add 3 or 5 microL of substrate to the assay plate to give a final concentration of 10 microM. The plate was incubated in the dark at room temperature. After 25 minutes, the fluorescence intensity (excitation: 485 nm, emission: 538 nm) was measured and normalized to no-enzyme and no-inhibitor controls. Aprotinin39 (VWR) was used as an intraplate control.
Background: In qHTS, concentration-response curves come from the screen itself.
Consider `COc1cccc(OC)c1-c1cc(C(=O)N[C@@H](CC(C)C)C(=O)O)nn1-c1ccnc2cc(Cl)ccc12`, for which the “activity change, negative = inhibition” value is -357%.

Regarding `Cc1ccc2[nH]c(=O)c(C3=NN(C(=O)CCC(=O)O)C(c4ccc(Br)cc4)C3)c(-c3ccccc3)c2c1` (stereo not drawn), the “activity change, negative = inhibition” value was -174%.

On to `COc1cc2c(c(O)c1OC/C=C(\C)CC/C=C(/C)CCC=C(C)C)CN(C(CCC(=O)O)C(=O)O)C2=O` (stereo not drawn), for which the “activity change, negative = inhibition” value was -233%.

Regarding `Cc1ccc([C@@H]2CC=C(C(=O)O)[C@H](c3ccc(C(C)(C)C)cc3)N2S(=O)(=O)c2ccc(C)cc2)cc1`, the Potency is 4.47 µM (active).

`CC1(C)CC=C(c2cnc3ccccc3c2)c2cc(C(=O)Nc3ccc(C(=O)O)cc3)ccc21`: the “activity change, negative = inhibition” value is -276%.

`Cc1ccccc1NC(=O)Nc1ccc(CN2C(=O)N([C@@H](CC(C)C)C(=O)N[C@@H](CC(=O)O)c3ccccc3)C(=O)C2(C)C)cc1`: the “activity change, negative = inhibition” value was -354%.

Consider `CC(C)CC(c1c(O)c(C=O)c(O)c(C=O)c1O)C1CCC(C)(O)C2CC(C(C)(C)O)CCC12C` (stereo not drawn), for which the Potency was 15.8 µM (active).

With `COc1cnc(-c2ccc(Cn3c(CC(C)(C)C(=O)O)c(SC(C)(C)C)c4cc(OC[C@@H]5Cc6ccccc6N5C(C)=O)ccc43)cc2)nc1`, the Potency is 1.78 µM (active).

Regarding `CC(=O)OC12CC(C)C(OC(=O)c3ccccc3)C1/C=C(/C)C(OC(=O)c1ccccc1)CC(=O)C(C)(C)/C=C/C(C)C2=O` (stereo not drawn), the Potency is 35.5 µM (active).

Take `C=C1C2CCC3C(CCC4[C@@]3(C)CCC[C@@]4(C)C(=O)O)(C2)[C@@H]1OC(=O)/C(C)=C\C` (stereo partly drawn): the Potency is 8.91 µM (active).

In the case of `C=C1C2CCC3CC2(CC(O)C2(O)C1CC(OC1OC(CO)C(O)C(O)C1O)C2(C)C)CC3(C)O` (stereo not drawn), the Potency was 0.501 µM (active).

`CC1C(O)C(O)C2C(C(=O)OCCc3ccc(O)cc3)=COC(O[C@@H]3O[C@H](CO)[C@@H](O)[C@H](O)[C@H]3O)C12` (stereo partly drawn): the Potency was 3.98 µM (active).

In the case of `C=CC1(C)C=C2CC[C@H]3[C@@](C)(C(=O)O)CCC[C@]3(C)C2CC1` (stereo partly drawn), the Potency is 20 µM (active).

For the molecule `O=C(O)CC1CCC(c2ccc(-c3ccc(Nc4ccc(C(F)(F)F)nc4)cn3)cc2)CC1` (stereo not drawn), the “activity change, negative = inhibition” value is 7.07%.

Consider `CC1(C)CC[C@]2(C(=O)O)CC[C@]3(C)C(=CCC4[C@@]5(C)CC[C@H](O[C@@H]6O[C@H](C(=O)O)[C@@H](O)[C@H](O)[C@H]6O)C(C)(C)C5CC[C@]43C)C2C1` (stereo partly drawn), for which the Potency was 2.24 µM (active).

Take `COc1cc(Nc2nc3ccccc3nc2NS(=O)(=O)c2cccc(NC(=O)c3ccc(C)c(OC)c3)c2)cc(OC)c1`: the “activity change, negative = inhibition” value is -344%.

For the molecule `CCOc1ccc(-c2cc(NC(=O)c3c(F)cccc3F)c(C(=O)O)s2)cc1`, the Potency was 5.01 µM (active).

On to `COc1cc(Nc2ccc([N+](=O)[O-])cc2C(=O)O)cc2ccccc12`, for which the Potency was 1.41 µM (active).

With `C/C=C/C=C/C=C/C(=O)O[C@@H]1[C@@H](OC)C2=C(C(=O)N(C(CCC(=O)O)C(=O)O)C2)[C@@]2(C)CCCC(C)(C)[C@H]12` (stereo partly drawn), the Potency was 15.8 µM (active).

Take `C/C(=C\CC/C(C)=C/CC[C@]1(C)CCc2cc(O)cc(C)c2O1)CC/C=C(\C)C(=O)O`: the Potency was 2.51 µM (active).

Take `O=C(Nc1ccccc1)Nc1ccc(-c2ccc(C(=O)C3CCCC3C(=O)O)cc2)cc1` (stereo not drawn): the Potency is 11.2 µM (active).

Turning to `Cc1cc(C)c2nc(-c3ccccn3)cc(C(=O)Nc3ccc(S(=O)(=O)Nc4onc(C)c4C)cc3)c2c1`, the Potency was 3.98 µM (active).

For the molecule `O=C1NC(=O)/C(=C/c2cccc(C(F)(F)F)c2)S1`, the Potency was 20 µM (active).
